Reference: PubChem BioAssay
Calls of active or inactive are those of the source.

Columns and labels:
Albumin (Bos taurus) = Albumin (Bos taurus) (UniProt P02769); assay: compounds binding labelled BSA control protein – biochemical, small-molecule microarray, Alexa647 label, 635/667 nm fluorescence, artefact control for SMM control protein annotation, profiling panel (AID 1118); conditions: BSA-A647 binding, fluorescence 635 nm, higher = more signal;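 note: score merges 667 nm emission intensity and signal-to-noise per printed compound spot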
[1] = probe aXIP binding to arrayed compounds – biochemical, NeuroSMM set, 635/667 nm fluorescence, primary screen (AID 1119); conditions: small-molecule microarray, higher = more signal, called active from +8 up or from −8 down;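 note: probe is the protein aXip251-270 applied at 1 µg/mL to compound-printed slides; binding of probe to printed compounds measured as 667 nm fluorescence plus signal to noise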
[2] = probe aNOTCH3 binding on compound microarray – biochemical, small-molecule microarray, 635/667 nm fluorescence, primary screen (AID 1120); conditions: higher = more signal;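 note: probe is a biotin-tagged antibody raised against NOTCH3 rather than NOTCH3 protein; score merges spot fluorescence near 667 nm with spot signal to noise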
[3] = probe aNOTCH2 binding on compound microarray – biochemical, small-molecule microarray, 635/667 nm fluorescence, primary screen (AID 1121); conditions: higher = more signal;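 note: score merges feature fluorescence read at 667 nm with its signal to noise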
[4] = molecular target: Carbonic anhydrase 2 (Homo sapiens) (UniProt P00918); assay: compounds binding carbonic anhydrase 2 – biochemical, small-molecule microarray, Alexa647-labelled CAII, profiling panel (AID 1122); conditions: CAII-A647 binding fluorescence, higher = more signal
[5] = COS7 lysate on small-molecule microarray, probe aHis, 635 nm (AID 1123); conditions: COS7 cell lysate, fluorescence, higher = more signal;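 note: z-score combines 667nm fluorescence intensity with signal-to-noise per printed compound spot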
[6] = probe aLAP1 signal on lysate-treated microarray – cell lysate, small-molecule microarray, COS7 lysate, primary screen (AID 1124); conditions: probe aLAP1, fluorescence, higher = more signal;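 note: lysate comes from COS7 cells expressing LAP1 and is applied at 0.3 µg/mL; score merges spot fluorescence near 667 nm with signal-to-noise over triplicate slides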
Sam68 (KHDRBS1) = assay: compounds binding KHDRBS1 protein – biochemical, small-molecule microarray, 635 nm fluorescence, primary screen (AID 1125); conditions: higher = more signal;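 note: score merges 667 nm channel intensity with signal to noise over triplicate slides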
[7] = system: Chordin-like protein 2 (CHRDL2); assay: compounds binding chordin-like 2 – biochemical, small-molecule microarray, 635 nm fluorescence, primary screen (AID 1126); conditions: fluorescence 635 nm, higher = more signal;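 note: printed compound slides probed with Chrdl2 protein at 4 µg/mL for 1 h at 4 C; score merges 667 nm emission intensity with signal to noise over three replicate slides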
[8] = molecular target: Concanavalin-A (Canavalia ensiformis) (UniProt P02866); assay: compounds binding concanavalin A lectin – biochemical, small-molecule microarray, Alexa647 label, 635 nm, artefact control for SMM control protein annotation, primary screen (AID 1127); conditions: ConA-A647 binding fluorescence, higher = more signal;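 note: z combines 667 nm emission intensity with signal-to-noise across three replicate slides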
Chain of Concanavalin-A (Canavalia ensiformis) (P02866 whole entry, looked up): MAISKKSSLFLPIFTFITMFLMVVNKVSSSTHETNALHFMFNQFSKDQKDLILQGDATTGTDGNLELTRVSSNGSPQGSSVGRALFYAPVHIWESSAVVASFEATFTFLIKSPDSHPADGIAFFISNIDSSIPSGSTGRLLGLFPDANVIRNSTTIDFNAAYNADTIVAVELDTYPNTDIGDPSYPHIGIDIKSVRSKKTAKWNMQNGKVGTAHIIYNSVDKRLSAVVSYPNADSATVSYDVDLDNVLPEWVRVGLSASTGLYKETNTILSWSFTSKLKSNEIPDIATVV

Chain of Albumin (Bos taurus) (P02769 whole entry, looked up): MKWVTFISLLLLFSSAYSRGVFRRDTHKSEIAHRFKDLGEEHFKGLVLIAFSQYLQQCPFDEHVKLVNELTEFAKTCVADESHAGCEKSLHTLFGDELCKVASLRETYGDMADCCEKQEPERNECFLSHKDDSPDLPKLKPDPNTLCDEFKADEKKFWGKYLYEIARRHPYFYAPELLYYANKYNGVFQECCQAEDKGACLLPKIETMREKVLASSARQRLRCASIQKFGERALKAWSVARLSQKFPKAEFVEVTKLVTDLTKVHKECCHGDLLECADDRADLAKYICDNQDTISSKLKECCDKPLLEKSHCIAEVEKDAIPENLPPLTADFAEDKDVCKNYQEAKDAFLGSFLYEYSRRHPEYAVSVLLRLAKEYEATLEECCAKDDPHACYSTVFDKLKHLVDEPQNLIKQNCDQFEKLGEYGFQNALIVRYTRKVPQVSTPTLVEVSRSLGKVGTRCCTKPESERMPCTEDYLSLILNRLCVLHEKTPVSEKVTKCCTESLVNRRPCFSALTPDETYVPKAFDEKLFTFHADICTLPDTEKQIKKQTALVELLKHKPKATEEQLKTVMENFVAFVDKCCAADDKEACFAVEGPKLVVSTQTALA

Row | SMILES | composite z-score (Albumin (Bos taurus)) | composite Z-score [1] | composite z-score [2] | composite z-score [3] | composite z-score [4] | composite z-score [5] | composite z-score [6] | composite z-score (Sam68 (KHDRBS1)) | composite z-score [7] | composite z-score [8]
1 | COc1ccc(CCNC(=O)[C@@]2(Sc3ccc(C)cc3)CC(=O)N(C3Cc4ccccc4C3)[C@@H]2c2ccc(CO)cc2I)cc1 | -0.101 | -0.235 (inactive) | 0.0425 | -0.192 | 0.729 | 1.17 | -0.286 | 0.608 | -0.235 | -1.26
2 | CN(C)CCCC[C@@H]1NC(=O)[C@H]2C[C@@H](C(=O)NCCCCCCN)[C@@H](c3ccc(O)cc3)N2C1=O | 0.887 | 0.37 (inactive) | 0.665 | 0.419 | 0.35 | 1.48 | 1.09 | 1.28 | 1.04 | 1.04
3 | CC(=O)NCCCC[C@@H]1NC(=O)[C@@H]2C[C@H](C(=O)NCCCCCNC(=O)CS)[C@H](c3cccc(OCCO)c3)N2C1=O | -0.0839 | 0.648 (inactive) | -0.205 | -0.159 | -0.0086 | -0.0704 | -0.0909 | 0.254 | 1.05 | 0.241
4 | CCS[C@H]1[C@@H](C(=O)O)[C@H](c2ccc(C)cc2)N(S(=O)(=O)c2ccc(C)cc2)[C@@H]1CC | 0.804 | -0.0164 (inactive) | 0.372 | 0.0431 | 0.519 | 1.77 | 0.5 | 1.32 | -0.467 | 0.615
5 | C=C(CCCC)/C(=C/C[C@H](OC(C)=O)c1ccccc1OCCO)c1cc(C(=O)OC)ccc1OC | 0.0908 | 0.0578 (inactive) | -0.141 | -0.117 | 0.767 | 0.0095 | 0.095 | 0.287 | -0.193 | -0.701
6 | CC(C)C[C@@H]1NC(=O)[C@@H]2C[C@H](C(=O)O)[C@H](c3cccc(OCCO)c3)N2C1=O | -0.494 | -0.303 (inactive) | -0.204 | -0.164 | 0.673 | 1.78 | 0.283 | -0.0754 | 0.707 | 0.684
7 | O=C1O[C@@H](c2ccccc2)[C@@H](c2ccccc2)N2[C@@H](c3ccccc3OCCO)[C@]3(C(=O)Nc4ccccc43)[C@@H](C(=O)Nc3nc4ccccc4s3)[C@H]12 | 0.827 | 0.703 (inactive) | 1.38 | -0.181 | 0.619 | 2.89 | 0.485 | 1.25 | -0.111 | 1.16
8 | COC(=O)[C@H](Cc1ccccc1)N[C@@H](/C=C/C1CC1)[C@H](O)Cc1ccccc1 | 0.0881 | -0.16 (inactive) | -0.246 | -0.244 | 0.209 | -0.255 | 0.0885 | -0.0844 | -0.0635 | 0.65
9 | COc1ccc(-c2cc3c(c(-c4ccc(Oc5ccccc5)cc4)n2)[Si](C(C)C)(C(C)C)OC3)cn1 | -0.344 | -0.108 (inactive) | -0.0311 | -0.132 | -0.163 | 0.0687 | -0.232 | -0.0667 | -0.0581 | 0.478
10 | C=CCN1C(=O)[C@@]2(CC=C)N=C(c3ccc(OCCCO)cc3)O[C@H]2c2ccccc21 | 0.272 | 0.33 (inactive) | 0.323 | 0.189 | 0.614 | 3.3 | 1.05 | 1.3 | 1.33 | 1.05
11 | CNS(=O)(=O)c1ccc(C)cc1 | -0.189 | 0.348 (inactive) | -0.185 | -0.0761 | -0.0894 | 0.284 | 0.291 | 0.667 | 1.07 | 0.613
12 | COc1ccc(CCNC(=O)[C@@]2(Sc3ccc(C)cc3)CC(=O)N(C(C)C)[C@@H]2c2ccc(CO)cc2I)cc1 | -0.235 | -0.174 (inactive) | -0.0647 | 0.0118 | 0.304 | 1.04 | 0.648 | 0.0063 | -0.578 | -0.613
13 | C=C(C)[C@@H]1CC=C(C(O)C2C=CC3C(=O)N(c4ccccc4)C(=O)C3N2Nc2ccccc2)CC1 (stereo not given in full) | 0.889 | 0.788 (inactive) | 0.75 | 0.405 | 0.879 | 2.84 | 0.736 | 1.3 | 0.543 | 1.13
14 | CO[C@H]1O[C@H](CO)[C@@H](OC(=O)Nc2ccccc2)[C@H](OC(=O)Nc2ccccc2)[C@@H]1OC(=O)Nc1ccccc1 | 0.809 | -0.0073 (inactive) | 0.289 | -0.0847 | 0.824 | 1.29 | 0.947 | 1.3 | 0.136 | 1.12
15 | CCOC(=O)C[C@H]1[C@H](OC(=O)c2ccc(C(=O)c3ccccc3)cc2)[C@@H](NC(=O)c2ccc3ccccc3c2)c2cc(OCCCO)ccc2N1C(=O)Cc1ccc(OC)cc1 | 0.638 | -0.68 (inactive) | -0.0932 | -0.149 | 0.009 | 0.899 | 0.0147 | 0.484 | -0.197 | 0.114
16 | COC(=O)[C@]1(CCC(=O)OC(C)(C)C)N=C(c2ccc(OCCCO)cc2)O[C@@H]1c1ccccc1CN=[N+]=[N-] | -0.325 | -1.26 (inactive) | -0.0284 | 0.0059 | 0.675 | 1.72 | -0.46 | 0.866 | -1.04 | 0.779
